Measured values as given in PubChem BioAssay AID1159580 (chemical genetic matrix, 2015).
Hit rate of the full screen: of about 5,500 compounds, about 2,000 (36%) were called active. About 18% were inconclusive and are not listed. Rule as the data show it: active = normalized growth mostly below about 0.91 (no sharp cut-off); inconclusive = no clear call, values can overlap the other calls; inactive = mostly above about 0.92. The list shows a part of the results.

Experiment: chemical genetic growth profiling, strain panel (AID 1159580);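 also: tested at 20 µM; growth read once vehicle control cultures reached saturation at 30 °C; 1 = growth at the plate median or of vehicle wells; lower values mean less growth of the strain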
Details: S. cerevisiae deletion strains, growth OD

Measured: normalized growth

O=C1C=CC(=O)c2ccccc21
active: locus YAL021C, strain ccr4, hits give low values 0.0676 | locus YAL026C, strain drs2, hits give low values 0.0697 | locus YAL030W, strain snc1, hits give low values 0.0571 | locus YBL061C, strain skt5, hits give low values 0.0618 | locus YBR009C, strain hhf1, hits give low values 0.064 | locus YBR023C, strain chs3, hits give low values 0.0634 | locus YBR171W, strain sec66, hits give low values 0.0895 | locus YBR231C, strain swc5, hits give low values 0.0652 | locus YBR279W, strain paf1, hits give low values 0.0871 | locus YCL011C, strain gbp2, hits give low values 0.0594 | locus YCL016C, strain dcc1, hits give low values 0.0722 | locus YCL061C, strain MRC1, hits give low values 0.0703 | locus YCL069W, strain vba3, hits give low values 0.0688 | locus YCR088W, strain abp1, hits give low values 0.0699 | locus YDL005C, strain med2, hits give low values 0.0758 | locus YDL040C, strain nat1, hits give low values 0.0706 | locus YDR001C, strain nth1, hits give low values 0.0722 | locus YDR069C, strain doa4, hits give low values 0.0698 | locus YDR137W, strain rgp1, hits give low values 0.288 | locus YDR159W, strain sac3, hits give low values 0.36 | locus YDR195W, strain ref2 0.13 | locus YDR297W, strain sur2, hits give low values 0.0592 | locus YDR334W, strain swr1, hits give low values 0.0769 | locus YDR335W, strain msn5, hits give low values 0.0683 | locus YDR392W, strain spt3, hits give low values 0.109 | locus YEL003W, strain gim4, hits give low values 0.0565 | locus YEL037C, strain rad23, hits give low values 0.0781 | locus YEL061C, strain CIN8 (second series), hits give low values 0.0717 | locus YER015W, strain faa2, hits give low values 0.0627 | locus YER016W, strain bim1, hits give low values 0.0642 | locus YER155C, strain BEM2 (second series), hits give low values 0.107 | locus YFR010W, strain ubp6, hits give low values 0.0794 | locus YGL167C, strain pmr1, hits give low values 0.0772 | locus YGL173C, strain kem1, hits give low values 0.0709 | locus YGL227W, strain vid30, hits give low values 0.0707 | locus YGL240W, strain doc1, hits give low values 0.0798 | locus YGL253W, strain hxk2, hits give low values 0.0667 | locus YHR013C, strain ard1, hits give low values 0.138 | locus YHR027C, strain rpn1, hits give low values 0.0646 | locus YHR030C, strain SLT2, hits give low values 0.102 | locus YHR079C, strain IRE1, hits give low values 0.12 | locus YHR142W, strain chs7, hits give low values 0.0814 | locus YJL092W, strain hpr5, hits give low values 0.074 | locus YJL095W, strain BCK1 (second series), hits give low values 0.0589 | locus YJL095W, strain BCK1, hits give low values 0.116 | locus YJL115W, strain asf1, hits give low values 0.0842 | locus YJL154C, strain vps35, hits give low values 0.0701 | locus YJL164C, strain tpk1, hits give low values 0.0603 | locus YJL166W, strain qcr8, hits give low values 0.0677 | locus YJL187C, strain SWE1, hits give low values 0.0597 | locus YJR066W, strain TOR1, hits give low values 0.116 | locus YKL160W, strain elf1, hits give low values 0.0712 | locus YKR026C, strain gcn3, hits give low values 0.0708 | locus YKR091W, strain srl3, hits give low values 0.0627 | locus YLL001W, strain dnm1, hits give low values 0.071 | locus YLL026W, hits give low values 0.0579 | locus YLL041C, strain sdh2, hits give low values 0.0596 | locus YLR027C, strain aat2, hits give low values 0.0574 | locus YLR113W, strain HOG1, hits give low values 0.135 | locus YLR221C, strain rsa3, hits give low values 0.0579 | locus YLR258W, strain gsy2, hits give low values 0.0611 | locus YLR262C, strain YPT6 (second series), hits give low values 0.0853 | locus YLR320W, strain mms22, hits give low values 0.0864 | locus YLR342W, strain FKS1, hits give low values 0.0683 | locus YLR357W, strain rsc2, hits give low values 0.137 | locus YLR370C, strain arc18, hits give low values 0.0746 | locus YLR384C, strain iki3, hits give low values 0.0643 | locus YML120C, strain ndi1, hits give low values 0.827 | locus YMR058W, strain fet3, hits give low values 0.0712 | locus YMR125W, strain sto1, hits give low values 0.0829 | locus YMR129W, hits give low values 0.0615 | locus YMR205C, strain PFK2, hits give low values 0.092 | locus YMR231W, strain pep5, hits give low values 0.0667 | locus YNL071W, strain lat1, hits give low values 0.0615 | locus YNL183C, strain NPR1, hits give low values 0.338 | locus YNL209W, strain ssb2, hits give low values 0.0608 | locus YNL248C, strain rpa49, hits give low values 0.0841 | locus YNL322C, strain KRE1 (second series), hits give low values 0.0674 | locus YNR049C, strain mso1, hits give low values 0.0752 | locus YOR001W, strain rrp6, hits give low values 0.0696 | locus YOR070C, strain gyp1, hits give low values 0.0608 | locus YOR080W, strain dia2, hits give low values 0.114 | locus YOR083W, strain WHI5, hits give low values 0.0702 | locus YOR106W, strain vam3, hits give low values 0.0684 | locus YOR231W, strain MKK1, hits give low values 0.111 | locus YOR265W, strain rbl2, hits give low values 0.0588 | locus YOR270C, strain vph1, hits give low values 0.124 | locus YOR290C, strain snf2, hits give low values 0.842 | locus YPL051W, strain arl3, hits give low values 0.0626 | locus YPL078C, strain atp4, hits give low values 0.41 | locus YPL106C, strain sse1, hits give low values 0.0998 | locus YPL240C, strain hsp82, hits give low values 0.0586 | locus YPL256C, strain CLN2, hits give low values 0.128
inactive: locus YER111C, strain swi4, hits give low values 0.917 | locus YJL129C, strain trk1, hits give low values 0.951
